Test results published in PubChem BioAssay.
The source made the active and inactive calls. Unless noted, the rule behind the calls is not given here.

Key:
[1] = anti-His antibody binders, primary screen, artefact control for SMM control protein annotation, biochemical, small-molecule microarray, 635 nm fluorescence (AID 1128); conditions: anti-His Alexa647 antibody binding, higher = more signal;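 note: score merges feature fluorescence with signal-to-noise for each printed compound spot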
[2] = tested on: Human papillomavirus type 1a E7 protein (residues 1-88); assay: HPV1a E7 small-molecule binders, primary screen, biochemical, small-molecule microarray, residues 1-88, 635 nm (AID 1129); conditions: small-molecule microarray binding, fluorescence 635 nm; higher = more signal
[3] = target: Focal adhesion kinase 1 (Homo sapiens) (UniProt Q05397); assay: small-molecule microarray binders of FAK, primary screen, biochemical, 635/667 nm fluorescence, BSA, DTT (AID 1130); conditions: PTK2 binding, 635 nm fluorescence, higher = more signal;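 note: composite of spot emission at 667 nm and signal to noise over triplicate slides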
[4] = tested on: Fibrinogen (Alexa647-labelled); assay: fibrinogen binders on compound microarrays, profiling panel, artefact control for SMM control-protein annotation, biochemical, small-molecule microarray, 635/667 nm fluorescence (AID 1131); conditions: fibrinogen-A647 binding fluorescence, higher = more signal;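 note: z-score merges 667 nm fluorescence with per-spot signal-to-noise over triplicate slides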
[5] = target: Follistatin (Homo sapiens) (UniProt P19883); assay: follistatin binders on small-molecule microarrays, primary screen, biochemical, small-molecule microarray, 635/667 nm fluorescence (AID 1132); conditions: FST binding, 635 nm fluorescence, higher = more signal
[6] = target: Fibroblast growth factor 2 (Homo sapiens) (UniProt P09038); assay: FGF2 binders on small-molecule microarrays, primary screen, biochemical, small-molecule microarray, 635/667 nm fluorescence (AID 1133); conditions: small-molecule microarray binding, FGF2, fluorescence 635/667; higher = more signal
[7] = mitochondrial membrane potential change in A549 cells, profiling panel, cell-based, JC-1 fluorescence, basal, 24 h, 100 nL (AID 1138); conditions: higher = more signal;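 note: A549 lung adenocarcinoma cells under basal conditions with no added stimulus; test concentration not given here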
Lefty1 = Lefty1 binders on small-molecule microarrays, primary screen, biochemical, small-molecule microarray, 635/667 nm fluorescence (AID 1139); conditions: small-molecule microarray binding, fluorescence 635/667; higher = more signal
[8] = tested on: wheat germ agglutinin (Triticum aestivum), Alexa647-labelled; assay: wheat germ agglutinin binders on compound microarrays, profiling panel, artefact control for SMM control-protein annotation, biochemical, small-molecule microarray, 635/667 nm fluorescence (AID 1140); conditions: WGA-A647 binding, 635 nm fluorescence, higher = more signal;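 note: score merges 667 nm feature emission with signal to noise over triplicate slides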
[9] = target: Luciferin 4-monooxygenase (Photinus pyralis) (UniProt P08659); assay: firefly luciferase enzyme inhibitors, primary screen, biochemical, luminescence, purified enzyme, 2006 set (AID 1141); conditions: SteadyGlo luminescence, 30 min, higher = more signal, called active from +8 up or from −8 down;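 note: cell-free assay with purified firefly luciferase at 100 ng per well in PBS; test concentration not given here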
[10] = tested on: Wnt5a (protein binding on small-molecule microarray); assay: Wnt5a binders on small-molecule microarray, primary screen, biophysical, 635/667 nm fluorescence (AID 1142); conditions: 635 nm fluorescence, higher = more signal;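 note: fluorescence read at 667 nm with signal to noise per printed feature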
[11] = cell viability in Huh7 cells, primary screen, cytotoxicity control for HCV replication inhibitor project, CellTiter-Glo luminescence, basal, 48 h (AID 1143); conditions: Huh7 HCV replicon, higher = more signal, called active from +8 up or from −8 down;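 note: Huh7 hepatoma cells carrying a hepatitis C replication reporter with no stimulus; test concentration not given here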
[12] = P. aeruginosa biofilm formation inhibitors, primary screen, PAO1 strain, BacTiter-Glo luminescence, LB-PBS (AID 1144); conditions: 12 h, higher = more signal
[13] = CREB reporter modulators without forskolin, primary screen, cell-based, PC12, CRE-LacZ reporter, unstimulated (AID 1145); conditions: no forskolin, luminescence, 4.5 h, higher = more signal, called active from +8 up or from −8 down
[14] = CREB reporter modulators under forskolin, primary screen, cell-based, PC12, CRE-LacZ reporter, forskolin-stimulated (AID 1146); conditions: luminescence, 4.5 h, higher = more signal, called active from +8 up or from −8 down;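 note: PC12 cells with 6xCRE LacZ reporter stimulated by forskolin 10 µM; beta-galactosidase reporter signal reflecting CREB driven transcription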
[15] = target: Streptavidin (Streptomyces avidinii) (UniProt P22629); assay: streptavidin binders on small-molecule microarray, primary screen, artefact control for SMM compound annotation, biophysical, 635/667 nm fluorescence (AID 1147); conditions: streptavidin binding, higher = more signal;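 note: signal reflects streptavidin binding to arrayed compounds as a control protein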
[16] = small-molecule binders of probe aInhba, primary screen, biochemical, small-molecule microarray, 635/667 nm fluorescence (AID 1148); conditions: higher = more signal;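 note: score merges 667nm spot fluorescence with signal-to-noise for antibody binding to printed compounds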
Torsin-1A (Homo sapiens) [17] = target: Torsin-1A (Homo sapiens) (UniProt O14656); assay: torsin A binders from cell lysate, primary screen, small-molecule microarray, wild-type, 635/667 nm (AID 1149); conditions: COS7 hTOR1A-WT lysate, 635 nm fluorescence, higher = more signal
Torsin-1A (Homo sapiens) [18] = target: Torsin-1A (Homo sapiens) (UniProt O14656); assay: small-molecule binders of mutant TOR1A in lysate, primary screen, cell lysate, small-molecule microarray, COS7 lysate, 635/667 nm fluorescence (AID 1150); conditions: COS7 hTOR1A mutant lysate, 635 nm fluorescence, higher = more signal;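 note: score pools 667 nm emission and signal to noise measuring lysate protein binding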
[19] = tested on: Sonic hedgehog protein (Shh); assay: small-molecule binders of Shh protein, primary screen, biochemical, small-molecule microarray, 635/667 nm fluorescence (AID 1151); conditions: small-molecule microarray binding, 635 nm fluorescence; higher = more signal;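 note: Shh protein binding to compounds spotted on small-molecule microarray slides; score combines spot fluorescence intensity with signal-to-noise across triplicate slides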

Torsin-1A (Homo sapiens), sequence (O14656 whole entry, looked up): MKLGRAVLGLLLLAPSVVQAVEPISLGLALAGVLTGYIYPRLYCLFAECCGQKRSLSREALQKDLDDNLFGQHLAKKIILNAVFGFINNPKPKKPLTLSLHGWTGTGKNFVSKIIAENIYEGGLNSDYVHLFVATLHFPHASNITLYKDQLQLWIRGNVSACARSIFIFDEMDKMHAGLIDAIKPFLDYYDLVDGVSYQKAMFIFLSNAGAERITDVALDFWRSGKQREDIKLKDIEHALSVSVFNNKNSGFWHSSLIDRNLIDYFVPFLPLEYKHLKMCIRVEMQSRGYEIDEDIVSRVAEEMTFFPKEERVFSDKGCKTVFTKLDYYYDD
Focal adhesion kinase 1 (Homo sapiens), sequence (Q05397 whole entry, looked up): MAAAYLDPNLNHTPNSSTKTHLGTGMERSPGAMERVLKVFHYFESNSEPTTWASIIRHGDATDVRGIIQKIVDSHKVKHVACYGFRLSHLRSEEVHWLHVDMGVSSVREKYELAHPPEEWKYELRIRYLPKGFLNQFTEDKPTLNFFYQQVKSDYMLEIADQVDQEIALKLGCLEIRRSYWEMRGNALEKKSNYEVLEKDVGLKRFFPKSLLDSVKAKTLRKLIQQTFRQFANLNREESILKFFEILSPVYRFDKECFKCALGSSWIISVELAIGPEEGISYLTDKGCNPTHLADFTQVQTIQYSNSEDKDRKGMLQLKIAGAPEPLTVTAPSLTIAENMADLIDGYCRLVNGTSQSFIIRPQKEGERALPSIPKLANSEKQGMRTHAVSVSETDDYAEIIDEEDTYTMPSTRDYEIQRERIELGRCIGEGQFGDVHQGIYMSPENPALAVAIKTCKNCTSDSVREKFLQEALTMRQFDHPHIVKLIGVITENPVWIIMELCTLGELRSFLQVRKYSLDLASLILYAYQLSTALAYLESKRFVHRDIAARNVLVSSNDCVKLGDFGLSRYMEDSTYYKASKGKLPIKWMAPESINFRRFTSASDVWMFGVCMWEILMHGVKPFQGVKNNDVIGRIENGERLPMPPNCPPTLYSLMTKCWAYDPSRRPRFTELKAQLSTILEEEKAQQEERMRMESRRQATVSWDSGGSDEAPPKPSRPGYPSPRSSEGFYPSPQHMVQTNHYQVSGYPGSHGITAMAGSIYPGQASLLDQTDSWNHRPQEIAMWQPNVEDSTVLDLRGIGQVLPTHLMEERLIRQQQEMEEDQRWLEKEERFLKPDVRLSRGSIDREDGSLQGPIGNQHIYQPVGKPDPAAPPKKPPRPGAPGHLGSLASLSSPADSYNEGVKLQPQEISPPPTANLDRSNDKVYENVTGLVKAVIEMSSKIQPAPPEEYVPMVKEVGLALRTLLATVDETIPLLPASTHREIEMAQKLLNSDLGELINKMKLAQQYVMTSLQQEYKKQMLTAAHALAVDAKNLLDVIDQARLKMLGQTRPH
Streptavidin (Streptomyces avidinii), sequence (P22629 whole entry, looked up): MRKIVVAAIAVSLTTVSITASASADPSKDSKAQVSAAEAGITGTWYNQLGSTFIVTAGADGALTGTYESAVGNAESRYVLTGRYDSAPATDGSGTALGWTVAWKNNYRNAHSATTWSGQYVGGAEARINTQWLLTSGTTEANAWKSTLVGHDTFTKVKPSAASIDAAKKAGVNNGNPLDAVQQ
Luciferin 4-monooxygenase (Photinus pyralis), sequence (P08659 whole entry, looked up): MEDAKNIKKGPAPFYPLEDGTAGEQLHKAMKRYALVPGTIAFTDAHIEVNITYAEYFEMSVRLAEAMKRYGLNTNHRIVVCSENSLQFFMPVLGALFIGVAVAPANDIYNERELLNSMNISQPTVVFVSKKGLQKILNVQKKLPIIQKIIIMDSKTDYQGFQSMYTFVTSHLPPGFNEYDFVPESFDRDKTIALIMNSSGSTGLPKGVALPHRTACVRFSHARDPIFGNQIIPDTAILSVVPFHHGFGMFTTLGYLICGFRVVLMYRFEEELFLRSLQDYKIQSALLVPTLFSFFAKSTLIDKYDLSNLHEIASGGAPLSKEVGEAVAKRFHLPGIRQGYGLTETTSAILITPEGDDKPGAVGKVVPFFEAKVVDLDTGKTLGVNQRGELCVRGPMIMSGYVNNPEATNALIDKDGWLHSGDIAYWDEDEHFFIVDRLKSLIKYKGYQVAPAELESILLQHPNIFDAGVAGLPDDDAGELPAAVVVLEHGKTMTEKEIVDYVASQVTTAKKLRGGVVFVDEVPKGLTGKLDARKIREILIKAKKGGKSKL
Follistatin (Homo sapiens), sequence (P19883 whole entry, looked up): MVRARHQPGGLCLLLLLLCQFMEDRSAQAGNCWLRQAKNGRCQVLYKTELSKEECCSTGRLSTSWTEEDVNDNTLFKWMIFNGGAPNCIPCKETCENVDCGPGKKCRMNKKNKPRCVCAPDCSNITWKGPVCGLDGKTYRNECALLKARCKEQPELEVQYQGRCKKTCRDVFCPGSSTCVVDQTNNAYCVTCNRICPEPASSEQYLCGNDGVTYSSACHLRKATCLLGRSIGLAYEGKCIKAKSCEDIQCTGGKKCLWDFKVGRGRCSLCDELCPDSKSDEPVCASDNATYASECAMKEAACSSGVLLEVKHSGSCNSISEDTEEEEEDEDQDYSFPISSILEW
Fibroblast growth factor 2 (Homo sapiens), sequence (P09038 whole entry, looked up): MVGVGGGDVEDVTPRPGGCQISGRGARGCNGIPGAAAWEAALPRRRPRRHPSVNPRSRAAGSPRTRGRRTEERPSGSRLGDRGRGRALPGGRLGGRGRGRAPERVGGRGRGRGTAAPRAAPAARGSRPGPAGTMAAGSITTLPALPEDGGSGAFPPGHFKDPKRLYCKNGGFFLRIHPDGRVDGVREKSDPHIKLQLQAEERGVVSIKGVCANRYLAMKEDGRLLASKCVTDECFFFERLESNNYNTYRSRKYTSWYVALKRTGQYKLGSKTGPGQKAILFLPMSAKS

| SMILES | composite z-score [1] | composite z-score [2] | composite z-score [3] | composite z-score [4] | composite z-score [5] | composite z-score [6] | z-score [7] | composite z-score (Lefty1) | composite z-score [8] | z-score [9] | composite z-score [10] | z-score [11] | z-score [12] | z-score [13] | z-score [14] | composite z-score [15] | composite z-score [16] | composite z-score (Torsin-1A (Homo sapiens) [17]) | composite z-score (Torsin-1A (Homo sapiens) [18]) | composite z-score [19] |
| --- | --- | --- | --- | --- | --- | --- | --- | --- | --- | --- | --- | --- | --- | --- | --- | --- | --- | --- | --- | --- |
| CC(C)[Si](C#C[Si](C(C)C)(C(C)C)C(C)C)(O[C@H](C)c1cn([C@H](CO)Cc2ccccc2)nn1)C(C)C | 0.0517 | 0.209 | 0.21 | 0.259 | -0.093 | 0.288 | 0.476 | 0.412 | 0.141 | -1.03 (inactive) | -0.0305 | -0.43 (inactive) | -1.52 (inactive) | -0.463 (inactive) | -0.531 (inactive) | 0.291 | -0.234 | 0.238 | 0.144 | 0.341 |
| CN(C)CCCNC(=O)[C@@]1(c2ccc([N+](=O)[O-])cc2)CC(=O)N(CC23CC4CC(CC(C4)C2)C3)[C@@H]1c1ccc(CO)cc1I | 1.46 | 1.21 | -0.0381 | 0.846 | 1.35 | 1.34 | -2.32 | 1.5 | 0.674 | -1.46 (inactive) | 0.607 | -5.93 (inactive) | -0.263 (inactive) | 0.468 (inactive) | 0.372 (inactive) | 0.164 | 0.206 | 0.835 | 0.996 | 1.96 |
| COC(=O)[C@@]1(Cc2ccc(OC)cc2)[C@@H]2C(=CC(=O)[C@H]2CC(=O)C(=O)N(C)C)CN1C(=O)c1ccccc1 | 0.318 | 1.23 | 0.242 | 0.833 | 0.433 | -0.139 | 0.437 | -0.973 | 0.521 | 2.12 (inactive) | 0.956 | -3.7 (inactive) | -0.946 (inactive) | 0.0109 (inactive) | 0.0777 (inactive) | 1.23 | 1.04 | 0.0826 | 0.387 | -0.671 |
| CC(CO)N1C(=O)[C@@H]2[C@H]3C(=O)OCC=C[C@H]3OC23C=CCN(CCN2CCOCC2)C(=O)[C@@H]13 (stereo not given in full) | 1.01 | -0.549 | -0.568 | -1.3 | 0.207 | -0.443 | 0.659 | 0.27 | 0.11 | -0.531 (inactive) | 0.0471 | -0.62 (inactive) | 1.3 (inactive) | 0.463 (inactive) | 0.0027 (inactive) | -0.418 | -0.314 | -0.829 | -0.475 | 1.65 |
| CC(c1ccccc1)C(O)C1C=CC2C(=O)N(c3ccccc3)C(=O)C2N1Nc1ccc([N+](=O)[O-])cc1 (stereo not given) | 1.75 | 1.25 | 0.605 | 1.03 | 1.03 | 0.328 | -0.915 | 0.44 | 0.783 | 1.58 (inactive) | 0.523 | -0.664 (inactive) | -1.53 (inactive) | -0.48 (inactive) | 0.624 (inactive) | 0.656 | 0.118 | 0.971 | 0.29 | 0.513 |
| CCOC(=O)C[C@H]1[C@H](OC(=O)Cc2ccc3c(c2)OCO3)[C@@H](NC(=O)Cc2ccc(OC)cc2)c2cc(OCCCO)ccc2N1C(=O)c1ccc2ccccc2n1 | 0.0036 | 0.383 | -0.345 | 0.172 | 0.147 | 0.211 | 2.69 | 0.168 | -0.119 | -1.7 (inactive) | -0.223 | -0.823 (inactive) | -0.687 (inactive) | 10.1 (active) | -1.24 (inactive) | 0.0739 | -0.0547 | 0.183 | 0.714 | 0.492 |
| C=CCOC(=O)[C@H]1[C@@H]2C(=O)O[C@@H](c3ccccc3)[C@@H](c3ccccc3)N2[C@@H](c2ccc(OCCOC(=O)[C@H]3C[C@H]4C(=O)N[C@@H](CC(C)C)C(=O)N4[C@H]3c3cccc(OCCO)c3)cc2)[C@]12C(=O)Nc1ccc(I)cc12 | 2 | 1.18 | 0.84 | 0.452 | 1.36 | 1.71 | -0.175 | 1.22 | 0.437 | -1.48 (inactive) | 0.725 | 0.0478 (inactive) | 0.568 (inactive) | 0.411 (inactive) | -0.368 (inactive) | 0.205 | -0.154 | 0.644 | 0.908 | 1.73 |
| COC(=O)[C@@]1(Cc2ccc(OC)cc2)[C@H]2c3cc(C(=O)N(C)C)n(Cc4ccc(Cl)c(C(F)(F)F)c4)c3C[C@H]2CN1C(=O)c1ccccc1 | 1.99 | 1.22 | 0.71 | 0.982 | 0.655 | -0.451 | 0.0187 | -0.68 | 1.22 | 1.65 (inactive) | 0.758 | -2.81 (inactive) | 0.275 (inactive) | 2.87 (inactive) | 2.18 (inactive) | 0.725 | 0.515 | -0.213 | 0.234 | -0.988 |
| C=CC1c2cc(O)c(OC)cc2CCN1Cc1cc2c(cc1Br)OCO2 (stereo not given) | 0.976 | -1.38 | -0.0181 | -0.851 | 1.27 | -0.0941 | -1.54 | 0.504 | -0.623 | 0.0715 (inactive) | -0.158 | -5.24 (inactive) | 0.0937 (inactive) | 0.299 (inactive) | 0.962 (inactive) | -0.361 | -0.128 | 1.34 | 0.587 | 0.672 |
| Cc1cc(C)c(C(O)C2C=CC3C(=O)NC(=O)C3N2Nc2ccc(Cl)cc2Cl)c(C)c1 (stereo not given) | 1.37 | 1.22 | 0.941 | 0.966 | 1.08 | 0.752 | -0.318 | -0.0986 | 1.19 | -1.43 (inactive) | 0.0976 | -0.943 (inactive) | -0.882 (inactive) | -0.329 (inactive) | -0.496 (inactive) | 1.64 | 0.249 | 0.148 | 0.697 | -0.684 |
